A short description of assay [1]: qHTS assay to test for compound auto fluorescence at 535 nm (green) in HEK293 cells (AID 720680). (In general: In qHTS, concentration-response curves come from the screen itself.)
Assay [2] can be described thus: qHTS assay to test for compound auto fluorescence at 535 nm (green) in HEK293 cell free culture (AID 720682). Put shortly: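 Fluorescein serves as the green reference fluorophore; each compound's intrinsic emission at 535 nm (excitation 485 nm) is reported as an equivalent amount of that dye, measured in serum-containing DMEM without cells.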
Assay [3] can be described thus: qHTS assay to test for compound auto fluorescence at 590 nm (red) in HEK293 cell free culture (AID 720683). A digest of the protocol:
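Tox21 10K library compounds were pinned into cell-free DMEM with 10% FBS and fluorescence was read at excitation 540 nm. Activity is expressed as Rose Bengal sodium equivalency.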

Assay [4] can be described thus: qHTS assay to test for compound auto fluorescence at 590 nm (red) in HepG2 cell free culture (AID 720684). Put shortly:
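Ex 540 / Em 590 nm read of compound in cell-free MEM (10% FBS). Rose Bengal sodium reference.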

A short description of assay [5]: qHTS assay to test for compound auto fluorescence at 460 nm (blue) in HepG2 cell free culture (AID 720685). Put shortly: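 Cell-free plates of MEM plus 10% FBS received 23 nL compound or DMSO vehicle; blue-channel (405/460 nm) intensity scored against triamterene as reference fluorophore.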
Assay [6] is described as follows: qHTS assay to test for compound auto fluorescence at 535 nm (green) in HepG2 cell free culture (AID 720686).
Assay [7] is described as follows: qHTS assay to test for compound auto fluorescence at 460 nm (blue) in HepG2 cells (AID 720687). Put shortly: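 Cells (2,000/well in MEM with 10% FBS) attached overnight at 37 C, then were exposed to compound or DMSO for 1 hr at 37 C, 5% CO2. Fluorescence read at Ex/Em 405/460 nm, expressed as triamterene-equivalent signal.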
The target in assay [8] is Glucocorticoid receptor (Homo sapiens) (UniProt P04150). The experiment in a line: qHTS assay to identify small molecule agonists of the glucocorticoid receptor (GR) signaling pathway (AID 720691; active means well fitted activation curve with a large enough effect in the signal ratio in the repeat runs, not every such curve was filed as active; the % refers to the signal ratio). A digest of the protocol: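 HeLa GR-bla reporter line; cells pre-incubated 4 h, compound in DMSO 18 h at 37 C; LiveBLAzer B/G FRET substrate 2 h RT; fluorescence intensity read-out.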

Assay [9] shares this target. In words: qHTS assay to identify small molecule antagonists of the glucocorticoid receptor (GR) signaling pathway (AID 720692; active means well fitted inhibition curve with a large enough effect in the signal ratio in the repeat runs, not every such curve was filed as active; the % refers to the signal ratio). A digest of the protocol:
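Read-out: beta-lactamase FRET substrate fluorescence, 2 h at room temperature, in HeLa cells stably carrying a GRE-driven bla reporter. Compounds were co-incubated with 5 nM dexamethasone agonist (final) for 18 h at 37 C.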

The nature of assay [10]: qHTS assay to identify small molecule antagonists of the glucocorticoid receptor (GR) signaling pathway - cell viability counter screen (AID 720693). Further: nearly all actives have a fitted effect of over 55% in size.
Assay [11] is described as follows: qHTS assay for identifying genotoxic compounds that show differential cytotoxicity against isogenic chicken DT40 cell lines with known DNA damage response pathways - wild type cell line (AID 743012). Further: nearly all actives have a fitted effect of over 60% in size. Further: potency means the concentration at half of the fitted maximal effect. Put shortly: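 CellTiter-Glo luminescence readout of viability in wild type DT40 cells after 40 h compound exposure at 37 C/5% CO2; 300 cells/well; reagent incubated 30 min at room temperature before reading.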

A short description of assay [12]: qHTS assay for identifying genotoxic compounds that show differential cytotoxicity against isogenic chicken DT40 cell lines with known DNA damage response pathways - Rev3 mutant cell line (AID 743014). Further: nearly all actives have a fitted effect of over 55% in size. Further: potency means the concentration at half of the fitted maximal effect.
A short description of assay [13]: qHTS assay for identifying genotoxic compounds that show differential cytotoxicity against isogenic chicken DT40 cell lines with known DNA damage response pathways - Rad54/Ku70 mutant cell line (AID 743015). Further: nearly all actives have a fitted effect of over 60% in size. Further: potency means the concentration at half of the fitted maximal effect.
Assay [14] in a line: qHTS assay to identify small molecule antagonists of the androgen receptor (AR) signaling pathway - cell viability counter screen (AID 743033; further: nearly all actives have a fitted effect of over 45% in size).
Assay [15] is described as follows: qHTS assay to identify small molecule antagonists of the androgen receptor (AR) signaling pathway using the MDA cell line - cell viability counter screen (AID 743041; further: nearly all actives have a fitted effect of over 45% in size; further: potency means the concentration at half of the fitted maximal effect). A digest of the protocol:
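In this qHTS counter assay, fluorescence intensity after CellTiter-Fluor addition indicated viability of MDA-kb2 AR-luc cells given compounds and R1881 for 16 h at 37C.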

The nature of assay [16]: qHTS assay to test for compound auto fluorescence at 460 nm (blue) in HEK293 cell free culture (AID 720681). Put shortly:
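Test compounds were pinned into cell-free culture medium (DMEM with 10% FBS) and fluorescence was read directly at Ex/Em 405/460 nm. Signals were expressed as fluorescence equivalents of triamterene, with DMSO vehicle as control.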

Assay [17] deals with Androgen receptor (Homo sapiens) (UniProt P10275). The experiment in a line: qHTS assay to identify small molecule antagonists of the androgen receptor (AR) signaling pathway (AID 743035; active means well fitted inhibition curve with a large enough effect in the signal ratio in the repeat runs, not every such curve was filed as active; the % refers to the signal ratio). A digest of the protocol: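 AR-bla HEK293 reporter cells; 4 h settle at 37C/5% CO2; compound + R1881 agonist, 16 h at 37C; LiveBLAzer B/G FRET substrate 2 h RT; fluorescence intensity read. qHTS format.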

For assay [18] the target is unchanged. In words: qHTS assay to identify small molecule agonists of the androgen receptor (AR) signaling pathway (AID 743036; active means well fitted activation curve with a large enough effect in the signal ratio in the repeat runs, with a control signal flat, not every such curve was filed as active; the % refers to the signal ratio). Put shortly: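 Fluorescence from a beta-lactamase FRET substrate served as read-out in AR-UAS-bla GripTite HEK293 cells. Cells were treated with DMSO-dissolved compounds for 16 h at 37C, then with LiveBLAzer B/G substrate for 2 h at room temperature.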

Assay [19] has the same target. The experiment in a line: qHTS assay to identify small molecule agonists of the androgen receptor (AR) signaling pathway using the MDA cell line (AID 743040; further: nearly all actives have a fitted effect of over 20% in size). A digest of the protocol:
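Cell-based luciferase reporter: MDA-kb2, MMTV promoter (AR + GR response elements). 16 h compound exposure at 37C; ONE-Glo, 30 min RT, luminescence.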

Assay [20] has the same target. The experiment in a line: qHTS assay to identify small molecule antagonists of the androgen receptor (AR) signaling pathway using the MDA cell line (AID 743042; further: nearly all actives have a fitted effect of over 55% in size). Put shortly: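 MDA-kb2 cells (human breast carcinoma, stably carrying an MMTV-luciferase reporter responsive to AR and GR) were plated at 3,000 cells/well and preincubated 5 hr at 37C, then given compound plus R1881 agonist for 16 h. ONE-Glo luminescence was read.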

A number with no mark means an inactive call. Inconclusive results are not listed. Active and inactive are the calls of the source. Unless noted, the call rests on the fitted dose curve; in most records, active means well fitted curve in the direction sought with a large enough effect in the repeat runs; inconclusive means weak or mixed curves; inactive means no such curve, though single readings can be large; an effect the other way counts as inactive or inconclusive.
On the % scale 0 is the no-effect control and ±100 the full control effect.

Sequence of Glucocorticoid receptor (Homo sapiens) (P04150 whole entry, looked up): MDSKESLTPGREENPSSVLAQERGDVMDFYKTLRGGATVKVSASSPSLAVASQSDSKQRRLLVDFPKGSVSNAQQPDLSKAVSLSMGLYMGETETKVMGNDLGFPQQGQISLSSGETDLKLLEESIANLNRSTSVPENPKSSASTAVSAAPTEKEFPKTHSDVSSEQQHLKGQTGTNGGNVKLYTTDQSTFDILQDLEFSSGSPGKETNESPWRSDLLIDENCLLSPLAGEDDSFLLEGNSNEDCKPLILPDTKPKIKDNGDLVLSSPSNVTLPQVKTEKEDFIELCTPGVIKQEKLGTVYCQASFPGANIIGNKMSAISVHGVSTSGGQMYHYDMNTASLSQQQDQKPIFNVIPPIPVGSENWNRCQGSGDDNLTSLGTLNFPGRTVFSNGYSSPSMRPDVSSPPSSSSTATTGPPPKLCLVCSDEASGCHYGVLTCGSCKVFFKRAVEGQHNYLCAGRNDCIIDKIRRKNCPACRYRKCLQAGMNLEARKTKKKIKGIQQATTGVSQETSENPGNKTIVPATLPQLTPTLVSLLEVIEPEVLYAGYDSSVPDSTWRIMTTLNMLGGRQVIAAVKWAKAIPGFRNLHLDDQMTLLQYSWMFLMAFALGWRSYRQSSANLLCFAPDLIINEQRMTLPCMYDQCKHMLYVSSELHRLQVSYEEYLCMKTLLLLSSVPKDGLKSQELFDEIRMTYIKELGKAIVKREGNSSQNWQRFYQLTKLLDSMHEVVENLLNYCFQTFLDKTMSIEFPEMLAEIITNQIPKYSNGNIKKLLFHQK
Sequence of Androgen receptor (Homo sapiens) (P10275 whole entry, looked up): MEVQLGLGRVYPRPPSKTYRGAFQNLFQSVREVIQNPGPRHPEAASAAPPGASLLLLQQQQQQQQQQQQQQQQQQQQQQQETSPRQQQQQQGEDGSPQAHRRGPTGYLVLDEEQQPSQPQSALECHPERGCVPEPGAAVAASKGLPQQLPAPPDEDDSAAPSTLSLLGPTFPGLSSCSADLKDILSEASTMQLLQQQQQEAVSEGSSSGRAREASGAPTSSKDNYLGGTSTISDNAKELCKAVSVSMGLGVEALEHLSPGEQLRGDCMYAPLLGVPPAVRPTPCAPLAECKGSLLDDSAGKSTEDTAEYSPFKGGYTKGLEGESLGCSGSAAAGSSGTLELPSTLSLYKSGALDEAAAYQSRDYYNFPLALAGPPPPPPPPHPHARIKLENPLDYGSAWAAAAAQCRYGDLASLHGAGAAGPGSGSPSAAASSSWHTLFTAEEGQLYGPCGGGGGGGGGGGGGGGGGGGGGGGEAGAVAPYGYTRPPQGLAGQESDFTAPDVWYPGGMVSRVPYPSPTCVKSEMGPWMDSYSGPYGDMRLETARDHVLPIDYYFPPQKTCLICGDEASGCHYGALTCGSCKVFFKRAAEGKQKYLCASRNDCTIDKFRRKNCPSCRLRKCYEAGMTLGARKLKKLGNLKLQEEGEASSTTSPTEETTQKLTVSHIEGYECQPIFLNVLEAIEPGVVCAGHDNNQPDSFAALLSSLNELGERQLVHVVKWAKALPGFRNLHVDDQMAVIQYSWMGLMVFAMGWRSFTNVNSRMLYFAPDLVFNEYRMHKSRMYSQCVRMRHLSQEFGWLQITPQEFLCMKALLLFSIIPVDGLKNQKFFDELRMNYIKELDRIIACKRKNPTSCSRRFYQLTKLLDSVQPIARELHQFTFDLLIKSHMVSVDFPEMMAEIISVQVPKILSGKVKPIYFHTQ

Consider `CC(=O)OCCC1CCCCC1`, for which the call in [1], in assay [2], in assay [3], in assay [4] and in assay [6] was inactive. Further, the Potency entry in [5], in assay [7], in assay [8], in [9], in assay [10] and in [11] was “inactive” each time. For the same molecule, the Potency entry in assay [12], in assay [13], in assay [14] and in assay [15] was “inactive” each time.

Take `CC(C)OC(=O)c1ccccc1C(=O)OC(C)C`: the call in assay [1], in assay [2], in [4] and in [6] was inactive. Besides, the Potency result in assay [16], in assay [5], in assay [7], in assay [8], in assay [9] and in assay [10] was “inactive” each time. In addition, the Potency entry in [15] is “inactive”. The Potency in assay [12] was 43.3 µM (active).

Consider `COc1cc(NC(C)CCCN)c2ncccc2c1` (stereo unspecified), for which the fluorescence, % of fluorescein in assay [1] is -0.0105% [at 18.6 µM]. For the same molecule, the fluorescence, % of fluorescent control is 1.01% [at 18.6 µM] in assay [16], 0.907% [at 18.6 µM] in assay [5] and 0.746% [at 18.6 µM] in assay [7]. Moreover, the activity change in assay [2] was 0.0005% [at 18.6 µM]. Also, in assay [4], the fluorescence, % of Rose Bengal is 0.347% [at 18.6 µM]. Further, in assay [6], the fluorescence, % of fluorescein control was -0.0264% [at 18.6 µM]. Also, the Potency result in [10] and in assay [15] was “inactive” each time. Besides, the Potency in assay [11] is 11.4 µM (active).

For the molecule `CCN(Cc1cccc(S(=O)(=O)O)c1)c1ccc(C(=C2C=CC(=[N+](CC)Cc3cccc(S(=O)(=O)O)c3)C=C2)c2ccccc2S(=O)(=O)[O-])cc1`, the outcome in [1], in assay [2], in [4] and in assay [6] was inactive. Moreover, the Potency result in [16], in [5] and in assay [7] was “inactive” throughout. In addition, the Potency in [11] was 15.4 µM (active); in assay [12] it was 17.3 µM (active); in [13], 15.4 µM (active); in assay [15], 38.7 µM (active).

With `O=C(CCS)OCC(COC(=O)CCS)(COC(=O)CCS)COC(=O)CCS`, the result in [1], in assay [2], in assay [4] and in assay [6] was inactive. The Potency entry in assay [16], in [5], in [7], in assay [8], in assay [9] and in assay [10] was “inactive” each time. The Potency entry in [12], in assay [13], in [14] and in assay [15] was “inactive” in each case.

As for `CC(C)(C)C(O)/C=C/c1ccc2c(c1)OCO2` (stereo unspecified), the call in assay [1], in [2], in assay [4] and in assay [6] was inactive. The Potency result in assay [16], in [5], in assay [7], in [10], in assay [14] and in assay [15] was “inactive” each time.

As for `CN=C(N)NC(=O)Nc1c(C)cccc1C`, the result in assay [1], in assay [2], in assay [4] and in [6] was inactive. Further, the Potency result in assay [16], in assay [5], in assay [7], in [8], in [9] and in [10] was “inactive” in each case. Further, the Potency result in assay [11], in [13], in assay [14] and in [15] was “inactive” in each case.

Turning to `Cc1cn([C@H]2C[C@H](F)[C@@H](CO)O2)c(=O)[nH]c1=O`, the call in assay [1], in assay [2], in [4], in assay [6] and in assay [18] was inactive. Moreover, the Potency entry in assay [16], in assay [5], in assay [7], in assay [8], in assay [9] and in assay [10] was “inactive” in each case. Besides, the Potency result in assay [12], in [13], in [17], in assay [19], in assay [15] and in [20] was “inactive” in each case.

On to `O=C(/C=C/c1ccc([N+](=O)[O-])cc1)c1ccccc1`, for which the call in assay [1], in assay [2], in assay [4] and in assay [6] was inactive. Moreover, the Potency result in assay [16], in [5], in assay [7], in [8], in assay [10] and in [12] was “inactive” throughout. Also, the Potency entry in assay [13], in assay [14] and in assay [15] was “inactive” throughout.

Source of the values: PubChem BioAssay (Tox21).
